Reference: PubChem BioAssay (NCI)
The panel holds about 83,000 compounds, 20% with a hit somewhere; the sample as a whole holds those more often.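 Values shown are percent growth following 48 h exposure of cells in 96-well plates to a single concentration of compound; below 10 was considered active.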 Activity calls are given as the source filed them.

Legend:
Experiment in all cases: NCI-60 one-dose screen, 48 h (100 = growth as untreated, 0 = no growth, -100 = all killed)
Details in all cases: 10 µM unless noted
[1] = system: HCT-15 colon
[2] = system: HT29 colon
[3] = system: SNB-75 CNS
[4] = system: SNB-19 CNS
[5] = system: U251 CNS
[6] = system: PC-3 prostate
[7] = system: SK-MEL-5 melanoma
[8] = system: UACC-62 melanoma
[9] = system: LOX IMVI melanoma
[10] = system: SK-MEL-28 melanoma
[11] = system: SK-MEL-2 melanoma
[12] = system: EKVX NSCLC
[13] = system: SN12C renal
[14] = system: UO-31 renal
[15] = system: TK-10 renal
[16] = system: A498 renal
[17] = system: CCRF-CEM leukemia
[18] = system: MOLT-4 leukemia

Measured: growth

COc1ccc2c(c1)O/C(=C/c1ccc(OCC(=O)Nc3ccc(S(N)(=O)=O)cc3)cc1)C2=O
inactive: [1] 93.7% | [2] 102% | [3] 89.8% | [4] 92.1% | [5] 97.7% | [6] 91% | [7] 94.3% | [8] 88% | [9] 101% | [10] 108% | [11] 97.7% | [12] 97.5% | [13] 98.1% | [14] 85.6% | [15] 115% | [16] 91.5% | [17] 94.6% | [18] 88.3%

O=C(O)c1cccc(S(=O)(=O)c2ccccc2)c1
inactive: [1] 99.4% | [2] 104% | [3] 84.2% | [4] 110% | [5] 108% | [6] 100% | [7] 97% | [8] 101% | [9] 99% | [10] 98.9% | [11] 104% | [12] 92.6% | [13] 102% | [14] 96.1% | [15] 93.2% | [16] 98.5% | [17] 103% | [18] 99.6%

COc1cc(-c2nc(N)n(CC(=O)Nc3ccc(/C(C)=N\O)cc3)n2)cc(OC)c1OC
inactive: [1] 101% | [2] 86.4% | [3] 74.1% | [4] 99.9% | [5] 85.8% | [6] 76.7% | [7] 97.9% | [8] 83.6% | [9] 99.6% | [10] 94.2% | [11] 92.1% | [12] 106% | [13] 96% | [14] 79.5% | [15] 90.9% | [16] 89.8% | [17] 84.5% | [18] 91.6%

COc1ccc(Cl)cc1NC(=O)c1cc2c(n1C)-c1nc(NC(=O)C(C)C)sc1CC2
inactive: [1] 50.7% | [2] 66.7% | [3] 59.3% | [4] 83.1% | [5] 59.9% | [6] 60.6% | [7] 61% | [8] 83.1% | [9] 93% | [10] 95.1% | [11] 64.6% | [12] 91.3% | [13] 94.5% | [14] 76.7% | [15] 92% | [16] 93.2% | [17] 84.4%

Cc1c(NC(=O)c2sc3nc4c(cc3c2N)CN(Cc2ccccc2)CC4)cccc1C(F)(F)F
inactive: [1] 29.3% | [2] 12.2% | [3] 45.8% | [4] 50.5% | [5] 38.2% | [6] 56% | [7] 41.9% | [8] 37.2% | [9] 42.3% | [10] 74% | [11] 49.5% | [12] 62.1% | [13] 55.2% | [14] 65.6% | [15] 96% | [16] 52% | [17] 15.6% | [18] 25.9%

CC(C)CNCC(=O)Nc1ccc(Cc2ccc(NC(=O)CNCC(C)C)cc2)cc1
inactive: [1] 50.2% | [2] 15.8% | [3] 65.7% | [4] 72.6% | [5] 50.5% | [6] 25.8% | [7] 40.3% | [8] 64.6% | [9] 60.4% | [10] 80.4% | [11] 87.6% | [12] 67.9% | [13] 49.7% | [14] 38.4% | [15] 84.8% | [16] 47.2% | [17] 26.4%

COc1ccc(/C=C2/C(=O)Nc3cc(Cl)c(-c4csc(N)n4)cc32)cc1
inactive: [1] 39.9% | [2] 27.9% | [3] 37.5% | [4] 45.5% | [5] 46.3% | [6] 50.3% | [7] 19.1% | [8] 37.6% | [9] 48.6% | [10] 70.1% | [11] 35% | [12] 46.5% | [13] 59.6% | [14] 55.6% | [15] 84.4% | [16] 25.1% | [17] 31.7% | [18] 28.2%

C#C[C@H](O)/C=C/CCCCCCC#C[C@H](O)CC[C@@H](O)C#CCCCCCC/C=C/[C@@H](O)C#C
inactive: [1] 80.4% | [2] 80.6% | [3] 85.1% | [4] 101% | [5] 89.3% | [6] 80.7% | [7] 91.9% | [8] 80% | [10] 101% | [11] 92.7% | [12] 90.2% | [13] 69.1% | [15] 106% | [16] 102%
active: [9] -71.2% | [14] -82.6% | [17] -37.3% | [18] 0.882%

Cc1nccc2c3ccc(OCc4cn(-c5ccc(Br)cc5)nn4)cc3n(CCCc3ccccc3)c12
inactive: [1] 60.5% | [2] 10.5% | [3] 26.7% | [4] 56.1% | [6] 14.1% | [7] 30.4% | [11] 107% | [12] 68.9% | [13] 66.9% | [15] 34.1% | [16] 110% | [17] 15%
active: [5] -61% | [8] 6.16% | [9] -39.6% | [10] -67.6% | [14] -73.5%

CCNc1ncnc2n[nH]nc12
inactive: [1] 98.4% | [2] 100% | [3] 94.8% | [4] 96.4% | [5] 95.3% | [6] 82.3% | [7] 98.7% | [8] 99.3% | [9] 102% | [10] 107% | [11] 104% | [12] 94.7% | [13] 102% | [14] 98.4% | [15] 91.9% | [16] 102% | [17] 87.5%

Cc1ccc2[nH]c3nc4cccnc4c(C)c3c2c1
active: [12] 9.94%
inactive: [1] 88.1% | [2] 92.6% | [3] 77.6% | [4] 79% | [5] 75.7% | [6] 92.7% | [7] 95.2% | [8] 100% | [9] 89.7% | [10] 119% | [11] 119% | [13] 88.4% | [14] 62.8% | [15] 38.7% | [16] 92.7% | [17] 85.9% | [18] 81.9%

COC(=O)c1ccc(NC(N)=NCC(C)(C)COc2ccc(C(F)(F)F)cc2)nc1
inactive: [1] 18.1% | [3] 86.8% | [4] 68.8% | [5] 40.1% | [6] 50.9% | [7] 23.2% | [8] 65.5% | [9] 16.5% | [10] 90.1% | [11] 79.9% | [12] 45.5% | [13] 51.3% | [14] 41.1% | [15] 53.9% | [16] 74.2% | [17] 15.7%
active: [2] 9.44% | [18] 9.32%

C/C(=N/O)c1ccc(NC(=O)Cn2nc(-c3ccc(Cl)cc3)nc2N)cc1
inactive: [1] 114% | [2] 86.8% | [3] 87.3% | [4] 89.1% | [5] 90.3% | [6] 71.8% | [7] 98.1% | [8] 91.8% | [9] 97% | [10] 114% | [11] 84.9% | [12] 98.6% | [13] 102% | [14] 66% | [15] 120% | [16] 103% | [17] 85.8% | [18] 66.7%

C=CC(C)(O)CCC1C(=C)CCC2C(C)(C)CCCC12C (stereo not drawn)
inactive: [1] 97.3% | [2] 70.1% | [3] 91.3% | [4] 111% | [5] 104% | [6] 112% | [7] 107% | [8] 95.5% | [9] 97.2% | [10] 101% | [11] 92.2% | [12] 96.7% | [13] 108% | [14] 90.3% | [15] 83.3% | [16] 106% | [17] 124% | [18] 89.9%

Cc1ncc(CO)c(C(=O)O)c1O
inactive: [1] 105% | [2] 89.1% | [3] 93.4% | [4] 107% | [5] 98.8% | [6] 88.5% | [7] 103% | [8] 97% | [9] 102% | [10] 102% | [11] 89.7% | [12] 101% | [13] 97.6% | [14] 84.8% | [15] 81.2% | [16] 99.5% | [17] 121% | [18] 82.5%

CCN(CC)CCC(C(=O)O)(c1ccccc1)c1ccccc1
inactive: [1] 103% | [2] 94.9% | [3] 86.8% | [4] 104% | [5] 109% | [6] 103% | [7] 104% | [8] 97.9% | [9] 95.7% | [10] 109% | [11] 112% | [12] 96.1% | [13] 103% | [14] 89.1% | [15] 97.9% | [16] 102% | [17] 96.6%
